Results published in PubChem BioAssay AID1159580 (chemical genetic matrix, 2015).
Values joined by “and” are separate entries in the source; they are usually repeats but may differ in a detail not shown here. Identical values can stand only once. Out of some 5,500 compounds screened, about 2,000 (36%) were called active. About 18% were inconclusive and are not listed. Rule as the data show it: active = normalized growth mostly below about 0.91 (no sharp cut-off); inconclusive = no clear call, values can overlap the other calls; inactive = mostly above about 0.92. The list shows a part of the results.

Assay: chemical genetic growth profiling, strain panel (AID 1159580);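 also: tested at 20 µM; growth read once vehicle control cultures reached saturation at 30 °C; 1 = growth at the plate median or of vehicle wells; lower values mean less growth of the strain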
Conditions: S. cerevisiae deletion strains, growth OD

Measured: normalized growth

C/C1=C/CC(C)(C)/C=C/C/C(C)=C/CC1
0.85 (active) and 1.03 (inactive): locus YHR030C, strain SLT2, stronger effect = lower value
inactive: locus YAL021C, strain ccr4, stronger effect = lower value 1.04 | locus YAL026C, strain drs2, stronger effect = lower value 0.983 | locus YAL030W, strain snc1, stronger effect = lower value 0.99 | locus YBL061C, strain skt5, stronger effect = lower value 0.985 | locus YBR009C, strain hhf1, stronger effect = lower value 0.983 | locus YBR021W, strain FUR4, stronger effect = lower value 0.95 | locus YBR023C, strain chs3, stronger effect = lower value 0.99 | locus YBR171W, strain sec66, stronger effect = lower value 0.953 | locus YBR229C, strain ROT2, stronger effect = lower value 1.03 | locus YBR231C, strain swc5, stronger effect = lower value 0.977 | locus YBR279W, strain paf1, stronger effect = lower value 0.999 | locus YCL011C, strain gbp2, stronger effect = lower value 1.02 | locus YCL016C, strain dcc1, stronger effect = lower value 1.01 | locus YCL029C, strain bik1, stronger effect = lower value 1.03 | locus YCL061C, strain MRC1, stronger effect = lower value 0.988 | locus YCL069W, strain vba3, stronger effect = lower value 0.991 | locus YCR088W, strain abp1, stronger effect = lower value 0.981 | locus YDL005C, strain med2, stronger effect = lower value 0.966 | locus YDL035C, strain GPR1, stronger effect = lower value 0.91 | locus YDL040C, strain nat1, stronger effect = lower value 0.987 | locus YDL101C, strain DUN1, stronger effect = lower value 1.01 | locus YDL185W, strain tfp1, stronger effect = lower value 1 | locus YDL192W, strain arf1, stronger effect = lower value 0.988 | locus YDR001C, strain nth1, stronger effect = lower value 0.985 | locus YDR069C, strain doa4, stronger effect = lower value 0.989 | locus YDR101C, strain arx1, stronger effect = lower value 0.991 | locus YDR137W, strain rgp1, stronger effect = lower value 0.973 | locus YDR159W, strain sac3, stronger effect = lower value 0.975 | locus YDR195W, strain ref2 0.951 | locus YDR297W, strain sur2, stronger effect = lower value 0.988 | locus YDR318W, strain mcm21, stronger effect = lower value 1.01 | locus YDR334W, strain swr1, stronger effect = lower value 0.981 | locus YDR335W, strain msn5, stronger effect = lower value 0.998 | locus YDR388W, stronger effect = lower value 0.998 | locus YDR392W, strain spt3, stronger effect = lower value 0.961 | locus YDR502C, strain sam2, stronger effect = lower value 0.983 | locus YEL003W, strain gim4, stronger effect = lower value 0.983 | locus YEL037C, strain rad23, stronger effect = lower value 0.984 | locus YEL061C, strain CIN8 (second series), stronger effect = lower value 0.982 | locus YEL061C, strain CIN8, stronger effect = lower value 0.988 | locus YER015W, strain faa2, stronger effect = lower value 1 | locus YER016W, strain bim1, stronger effect = lower value 0.987 | locus YER110C, stronger effect = lower value 1.01 | locus YER111C, strain swi4, stronger effect = lower value 0.968 | locus YER155C, strain BEM2 (second series), stronger effect = lower value 1.01 | locus YER155C, strain BEM2, stronger effect = lower value 1 | locus YER167W, strain BCK2, stronger effect = lower value 0.98 | locus YFR010W, strain ubp6, stronger effect = lower value 0.978 | locus YGL078C, strain dbp3, stronger effect = lower value 0.985 | locus YGL086W, strain mad1, stronger effect = lower value 1 | locus YGL167C, strain pmr1, stronger effect = lower value 0.977 | locus YGL173C, strain kem1, stronger effect = lower value 0.96 | locus YGL227W, strain vid30, stronger effect = lower value 0.978 | locus YGL240W, strain doc1, stronger effect = lower value 0.956 | locus YGL248W, strain PDE1, stronger effect = lower value 1.01 | locus YGL253W, strain hxk2, stronger effect = lower value 0.957 | locus YGR135W, strain pre9, stronger effect = lower value 0.967 | locus YGR252W, strain gcn5, stronger effect = lower value 1.01 | locus YHR013C, strain ard1, stronger effect = lower value 1 | locus YHR027C, strain rpn1, stronger effect = lower value 0.97 | locus YHR079C, strain IRE1 (second series), stronger effect = lower value 1.01 | locus YHR079C, strain IRE1, stronger effect = lower value 1.02 | locus YHR094C, strain hxt1, stronger effect = lower value 1.01 | locus YHR129C, strain ARP1, stronger effect = lower value 1.01 | locus YHR142W, strain chs7, stronger effect = lower value 1 | locus YHR200W, strain rpn10, stronger effect = lower value 1.01 | locus YIL066C, strain RNR3, stronger effect = lower value 1.01 | locus YIL073C, strain SPO22, stronger effect = lower value 0.95 | locus YIL125W, strain kgd1, stronger effect = lower value 0.991 | locus YIR030C, strain dcg1, stronger effect = lower value 1 | locus YJL092W, strain hpr5, stronger effect = lower value 0.988 | locus YJL095W, strain BCK1 (second series), stronger effect = lower value 1 | locus YJL095W, strain BCK1, stronger effect = lower value 0.831 and 1.06 | locus YJL115W, strain asf1, stronger effect = lower value 0.988 | locus YJL129C, strain trk1, stronger effect = lower value 0.981 | locus YJL134W, strain LCB3, stronger effect = lower value 1 | locus YJL154C, strain vps35, stronger effect = lower value 0.981 | locus YJL164C, strain tpk1, stronger effect = lower value 1.01 | locus YJL166W, strain qcr8, stronger effect = lower value 0.985 | locus YJL168C, strain set2, stronger effect = lower value 1.02 | locus YJL187C, strain SWE1 (second series), stronger effect = lower value 0.976 | locus YJR043C, strain POL32, stronger effect = lower value 0.964
active: locus YDL074C, strain BRE1, stronger effect = lower value 0.769 | locus YDR162C, strain NBP2, stronger effect = lower value 0.611 | locus YGR229C, strain SMI1, stronger effect = lower value 0.389
